High-throughput results from PubChem.
Only some compounds are listed: those with a hit (about 13% of all), similar ones and a draw of the others.
HADH2 inh: HADH2 (human) dehydrogenase inhibition. Q99714. recombinant HADH2, NADH fluorescence, beta-hydroxybutyryl-CoA. Potency, µM (top dose mostly 57.1 µM), inactives show at the top dose activity change, negative = inhibition, hits mostly inhibitors. actives 3.4% (n = 73,000). AID 886; note: potency is the fitted concentration of half-maximal effect; % is set by controls: 0 for no effect and ±100 for the full control effect; nearly all actives have a fitted effect of over 60% in size
Target sequence (Q99714 whole entry, looked up, one chain of several): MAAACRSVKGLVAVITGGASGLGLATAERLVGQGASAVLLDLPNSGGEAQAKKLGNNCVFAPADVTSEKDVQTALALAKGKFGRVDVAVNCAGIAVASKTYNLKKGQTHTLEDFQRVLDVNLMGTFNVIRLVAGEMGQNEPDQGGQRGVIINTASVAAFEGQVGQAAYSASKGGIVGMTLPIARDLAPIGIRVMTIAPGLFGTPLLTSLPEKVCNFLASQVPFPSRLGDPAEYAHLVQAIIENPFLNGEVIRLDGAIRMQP
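20 nM HADH2 + cpd, 15 min RT; add 1 mM NAD+/90 uM beta-hydroxybutyryl-CoA; kinetic fluorescence 360/450 nm, 4 min. Tris-HCl pH 9.0, 0.01% Tween-20.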
A350 fluor: compounds fluorescent in Alexa 350 spectral region; Compound autofluorescence, 340/450 nm, Alexa 350 dye-equivalents; stronger effect = higher value; AID 590; actives 11% (n = 59,000); max dye-equivalent concentration, M; in the data active = max dye-equivalent concentration above about 10 nM; inconclusive = mostly about 1.1 nM to 9.6 nM
4-MU autofl: compounds fluorescent in 4-MU spectral region; compound autofluorescence, 340/450 nm, 4-MU equivalents; stronger effect = higher value; max dye-equivalent concentration, M; actives 11% (n = 59,000); AID 589; in the data active = max dye-equivalent concentration above about 10 nM; inconclusive = mostly about 1.1 nM to 9.6 nM
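Compounds in 100 mM Tris, pH 8.0, incubated 15 min at room temperature, then fluorescence read at 340 nm excitation/450 nm emission. Signal converted to 4-MU dye-equivalent concentration using an on-plate six-point 4-MU standard curve.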
HSD17B inh: inhibitors of human HSD17B10 dehydrogenase; Q99714; recombinant HSD17B10, NADH fluorescence kinetic; Potency, µM (top dose mostly 57.1 µM), for the others: top-dose activity change, negative = inhibition, most hits filed as inhibitors; actives 7.6% (n = 75,000); AID 893;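 note: the protocol describes HADH2 (HSD17B10) and not the HSD17B4 of the title; potency is the fitted concentration of half-maximal effect; % is set by controls: 0 for no effect and ±100 for the full control effect; nearly all actives have a fitted effect of over 70% in size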
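20 nM HADH2, pH 9.0 Tris/Tween; cpd preinc 15 min RT; start w/ 1 mM NAD+ + 90 uM b-hydroxybutyryl-CoA; kinetic fluor ex360/em450 q30s x 4 min; delta last-first.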
AID923: qHTS Assay for Allosteric/Competitive Inhibitors of Caspase-1: Spectroscopic Profiling in AFC Spectral Region. compound fluorescence, AFC spectral region (405/520 nm). Potency, µM (titrated, usually from 57.5 µM), for the others: at the highest dose fluorescence increase, usual class: activators. actives 1.1% (n = 75,000). AID 923, 2007; note: potency is the fitted concentration of half-maximal effect; 0% is about no effect
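Titrations up to 57 uM read every 20 sec for 3 min (405/520 nm) with 50 nM caspase 1 and 5 uM Ac-WEHD-AFC, pH 7.5 HEPES buffer. Fluorescence-vs-time intercept gave baseline, scaled against on-plate AFC standard.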
* marks the source's active call; other numbers are inactive results; i = inactive; ? = inconclusive; nt = no result given; [ ] = dose if it differs, or a comment. Unless noted, calls come from the whole dose curve; as a rule, active = well fitted curve in the direction sought with a large enough effect; inconclusive = small, poorly fitted or top-dose-only effect, or another doubt; inactive = no such curve, though single readings can be large; an effect the other way counts as inactive or inconclusive.

SMILES	HADH2 inh	A350 fluor	4-MU autofl	HSD17B inh	AID923
COc1cccc2c1[C@H](CO)N1[C@H](C#N)[C@@H]3C[C@H](C(=O)O)[C@@H]([C@@H]1C2)N3C	6%[11.4 µM]	i	i	0%[11.4 µM]	-2%[11.5 µM]
Cc1nn2c(N)csc2nc1=O	?	1.7e-08M*	1.2e-08M*	-14%	16%
CCCc1cc(C(=O)Nc2sc3c(c2C#N)CCC3)no1	16µM*	nt	nt	?	3%
CN1C(=O)c2oc3ccccc3c(=O)c2C1c1ccccn1 (stereo not given)	-1%	i	i	9%	0%
O=c1c2c3c(sc2nc2n1CCCCC2)CCCC3	10µM*	nt	nt	?	-1%
CC(=O)c1sc(-c2c(C)nc3sccn23)nc1C1CCCC1	8%	2.4e-08M*	2e-08M*	-20%	3%
CN1CCC2(CC1)CCN(C(=O)c1cccc(F)c1)CC2	4%	i	i	3%	3%
Cc1ccc(-c2nc3cc(NC(=O)C(C)C)ccc3o2)cc1C	i	?	?	32µM*	-1%
OC[C@H](CCc1c[nH]c2ccccc12)c1c[nH]c2ccccc12	4%[11.4 µM]	i	i	?	-5%[11.5 µM]
CC(C)C(=O)Nc1cccc(-c2nc3ccccc3o2)c1	0%	i	i	-30%	-1%
O=C(Nc1cccc(NC(=O)c2cccnc2)c1)c1cccnc1	-2%	i	i	9%	1%
CC(=O)Oc1cc(OC(C)=O)c2c(c1)OC(c1ccc(OC(C)=O)c(OC(C)=O)c1)C(OC(C)=O)C2 (stereo not given)	nt	nt	nt	-9%	0%
COc1ccc(-c2nc(C#N)c(NCCc3ccccc3)o2)cc1OC	114%	?	?	25µM*	3%
N#Cc1nc(-c2cccs2)oc1NCCc1ccccc1	nt	4.8e-07M*	4.1e-07M*	nt	nt
N#Cc1nc(-c2ccco2)oc1N1CCc2ccccc2C1	?	?	?	25µM*	2%
CN1CCN(c2nc3c(c(=O)n(C)c(=O)n3C)n2C)CC1	3%[11.4 µM]	i	i	2%[11.4 µM]	0%[11.5 µM]
CS(=O)(=O)Nc1cccc(-c2cc(NCc3ccccc3)ncn2)c1	9%	i	i	?	1%
O=C1NC(c2ccco2)Nc2ccccc21 (stereo not given)	?	5.6e-07M*	7.8e-07M*	32µM*	1%
O=C(c1csnn1)N1CCC[C@@]2(CCN(C(c3ccccc3)c3ccccc3)C2)C1	-6%	i	i	-2%	1%
COC(=O)c1c(NC(=O)CSc2nnnn2C)sc(C)c1C	-6%	i	i	-1%	-1%
Cc1nn(-c2ccc(F)cc2)c2sc(C(=O)OCC(=O)N3CCC(C)CC3)cc12	44%	i	i	32µM*	1%
O=C1NC(c2ccncc2)Nc2ccccc21 (stereo not given)	-7%	1.3e-07M*	1.1e-07M*	25µM*	-1%
COC(=O)N1CCC[C@@]2(CCN(c3ccccc3)C2)C1	10%	i	i	-4%	4%
CCCC(=O)O[C@]1(C(=O)CO)CCC2[C@@H]3CCC4=CC(=O)CC[C@]4(C)C3C(O)C[C@]21C (stereo not given in full)	nt	nt	nt	2%	-2%
Cc1ccsc1C1C(C(=O)O)c2ccccc2C(=O)N1C (stereo not given)	2%	i	i	12%	0%
Cc1cc(/C=N/n2cnnc2)c(C)n1-c1ccc2c(c1)OCO2	nt	1.9e-08M*	1.8e-08M*	nt	nt
N/N=C1/c2ccccc2N[C@H]1OC(=O)Nc1ccccc1	0%[11.4 µM]	i	i	-2%[11.4 µM]	11%[11.5 µM]
COc1ccccc1CCn1cnc2c3cc(C)ccc3n(C)c2c1=O	?	1.8e-08M*	5.8e-08M*	32µM*	2%
CCOC(=O)c1[nH]c2cc3c(cc2c1NC(=O)CN1CCC(C)CC1)OCO3	nt	2e-08M*	1.8e-08M*	nt	nt
ON=C1CCCCC1	4%	nt	nt	2%	13%
